Inconclusive results are not listed. More than one record can exist for a structure, and the calls need not agree. Active and inactive are the calls of the source. Unless noted, calls follow the shape of the dose curve; as a rule, active = well fitted curve in the direction sought with a large enough effect in the repeat runs; inconclusive = weak or mixed curves; inactive = no such curve, though single readings can be large; an effect the other way counts as inactive or inconclusive.

In experiment [1] the target is Thyrotropin receptor (Homo sapiens) (UniProt P16473). Kind of experiment: qHTS assay to identify small molecule agonists of the thyroid stimulating hormone receptor (TSHR) signaling pathway (AID 1224843; calls by dose curve; also: nearly all actives have a fitted effect of over 45% in size; also: potency is read from the fitted curve at half-maximal effect). In a few lines:
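Cell line HEK293 with TSHR; density 800/well. Exposure 30 min RT. Readout HTRF cAMP (cAMP-d2/anti-cAMP-cryptate), 1 h RT before reading.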

A short description of experiment [2]: qHTS assay to identify small molecule agonists of the hypoxia (HIF-1) signaling pathway - cell viability counter screen (AID 1224844; calls by dose curve; also: nearly all actives have a fitted effect of over 50% in size; also: potency is read from the fitted curve at half-maximal effect). In a few lines:
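Tox21 10K compounds were added to HRE-bla ME-180 cells (0.5% dialyzed FBS) and incubated 17 hrs at 37C; ATP-based CellTiter-Glo luminescence then reported cell viability in the same wells.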

Experiment [3] is described as follows: qHTS assay to identify small molecule agonists of H2AX (AID 1224845; active = well fitted activation curve with a large enough effect in the signal ratio in the repeat runs, not every such curve was filed as active; the % refers to the signal ratio). An outline of the steps:
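Wild-type CHO-K1 cells plated overnight, then exposed 3 hr at 37C to compounds at 15 concentrations (0.76% DMSO). Lysed, then HTRF anti-pH2AX(S139)-cryptate/anti-H2AX-d2 detection after 24 hr at room temperature; emissions 665 and 620 nm.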

Experiment [4] in a line: qHTS assay to identify small molecule agonists of the hypoxia (HIF-1) signaling pathway (AID 1224846; active = well fitted activation curve with a large enough effect in the signal ratio in the repeat runs, not every such curve was filed as active; the % refers to the signal ratio). An outline of the steps:
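Steps: seed ME-180 HRE-bla cells (2,000/well, 0.5% dialyzed FBS); incubate 5 hrs at 37C; pin-transfer compounds or DMSO; incubate 17 hrs; add LiveBLAzer B/G substrate CCF4-AM; measure reporter activation by FRET.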

The nature of experiment [5]: qHTS RealTime-Glo MT Cell Viability Assay in HepG2 cells - 24 hour (AID 1224867). Also: nearly all actives have a fitted effect of over 50% in size. Also: potency is read from the fitted curve at half-maximal effect. In a few lines:
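Compound treatment began 5 h after plating HepG2 cells (600/well) with NanoLuc luciferase and prosubstrate. Plates stayed at 37 C for 40 h; luminescence was captured at six time points, 0 h through 40 h.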

Experiment [6] in a line: qHTS RealTime-Glo MT Cell Viability Assay in HEK293 cells - 32 hour (AID 1224868). Also: nearly all actives have a fitted effect of over 50% in size. Also: potency is read from the fitted curve at half-maximal effect. An outline of the steps:
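Quantitative high-throughput screen of the Tox21 10K library in HEK293: cells and RealTime-Glo reagents plated together, compound added at 5 h, luminescence monitored through 40 h at 37 C.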

Experiment [7] can be described thus: A CellTox Green Cytotoxicity Assay to monitor cytotoxicity in HEK293 cells - 0 hour (AID 1224869). Also: nearly all actives have a fitted effect of over 50% in size. In a few lines: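 Cytotoxicity was tracked continuously in HEK293 cells by a DNA-binding dye excluded from viable cells. Compounds were transferred in DMSO 5 h after seeding; fluorescence was recorded at intervals up to 40 h.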
Experiment [8] can be described thus: qHTS assay to identify small molecule agonists of H2AX - cell viability counter screen (AID 1224847; calls by dose curve; also: nearly all actives have a fitted effect of over 30% in size; also: potency is read from the fitted curve at half-maximal effect). In a few lines:
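Cells plated first: CHO-K1, 1000 per well in 10% FBS medium, incubated overnight at 37C. Then 15-point compound titration added (final DMSO 0.76%) for 3 hr. Finally CellTiter-Glo added and luminescence read.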

Experiment [9] can be described thus: qHTS assay to identify small molecule antagonists of the estrogen related receptor (ERR) signaling pathway from Tox21 library (AID 1224848). Also: nearly all actives have a fitted effect of over 50% in size. Also: potency is read from the fitted curve at half-maximal effect. In a few lines: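 Screening used an ERR reporter line supplied by NTP, exposed for 18 h at 37 C to library compounds delivered in DMSO. Signal was luciferase luminescence developed with ONE-Glo at room temperature for 30 min.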

Experiment [10] can be described thus: qHTS assay to identify small molecule agonists of the estrogen related receptor (ERR) signaling pathway from Tox21 library (AID 1224849; calls by dose curve; also: nearly all actives have a fitted effect of over 15% in size). Conditions: ERR reporter cell line, ONE-Glo luciferase, 18 h. An outline of the steps:
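Agonist signal is luciferase luminescence from an ERR reporter cell line treated 18 h at 37 C with DMSO-dissolved compounds, read 30 min after ONE-Glo addition at room temperature.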

Where [11] appears, read: at 92.4 µM (top of the series) unless noted.
% is scaled to controls: 0 for no effect and ±100 for the full control effect.

Sequence of Thyrotropin receptor (Homo sapiens) (P16473 whole entry, looked up): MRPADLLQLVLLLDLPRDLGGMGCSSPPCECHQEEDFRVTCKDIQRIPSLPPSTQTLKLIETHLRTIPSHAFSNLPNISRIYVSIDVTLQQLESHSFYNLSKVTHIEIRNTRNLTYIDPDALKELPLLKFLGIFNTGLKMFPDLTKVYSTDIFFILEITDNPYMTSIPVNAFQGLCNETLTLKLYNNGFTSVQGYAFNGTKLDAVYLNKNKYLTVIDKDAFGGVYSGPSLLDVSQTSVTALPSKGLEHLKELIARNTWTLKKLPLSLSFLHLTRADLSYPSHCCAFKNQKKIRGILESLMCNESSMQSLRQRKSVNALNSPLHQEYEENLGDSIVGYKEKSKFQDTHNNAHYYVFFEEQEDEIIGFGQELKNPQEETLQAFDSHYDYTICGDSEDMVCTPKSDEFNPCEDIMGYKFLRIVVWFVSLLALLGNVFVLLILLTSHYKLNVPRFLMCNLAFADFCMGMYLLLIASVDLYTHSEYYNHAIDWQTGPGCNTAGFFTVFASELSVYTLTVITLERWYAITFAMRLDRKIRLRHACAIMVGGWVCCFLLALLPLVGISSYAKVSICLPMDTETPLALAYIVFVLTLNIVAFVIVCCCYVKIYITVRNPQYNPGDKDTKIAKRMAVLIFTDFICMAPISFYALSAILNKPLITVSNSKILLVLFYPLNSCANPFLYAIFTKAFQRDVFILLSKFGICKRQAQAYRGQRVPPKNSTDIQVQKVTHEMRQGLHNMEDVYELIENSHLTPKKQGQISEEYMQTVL

With `CCC=CC#N`, the Potency entry in [1], in experiment [2], in experiment [3], in [5], in experiment [6] and in [7] was “inactive” each time. Moreover, the molecule was called inactive in [4].
For the molecule `CCC(OCCCOC)OC(C)=O` (stereo not given), the Potency entry in [1], in experiment [2], in experiment [3], in experiment [8], in [5] and in [6] was “inactive” in each case. For the same molecule, in experiment [7], the Potency result is “inactive”. In addition, the result in experiment [4] was inactive.
Take `CCC(=O)OC`: the Potency entry in experiment [1], in [2], in experiment [3], in experiment [5], in experiment [6] and in experiment [7] was “inactive” in each case. For the same molecule, the call in [4] was inactive.
As to `COc1cc(N)c(Cl)cc1C(=O)NC1CCN(CCCOc2ccc(F)cc2)CC1OC` (stereo not given), the Potency result in [1], in experiment [2], in experiment [3], in experiment [5] and in experiment [7] was “inactive” throughout. Also, the Potency in experiment [9] is 11.9 µM (active); in experiment [6] it was 3.01 µM (active). For the same molecule, the activity change, positive = activation in experiment [10] (setting [11]) was -39.2% [at 42.5 µM] (inactive).
As for `CO/N=C(/C(=O)N[C@@H]1C(=O)N2C(C(=O)O)=C(COC(N)=O)CS[C@H]12)c1ccco1`, the Potency entry in experiment [1], in experiment [2], in experiment [3], in experiment [5], in experiment [6] and in [7] was “inactive” throughout. Besides, the molecule was called inactive in experiment [4].
`OC[C@H]1O[C@@H](n2cnc3c(=S)nc[nH]c32)[C@H](O)[C@@H]1O`: the Potency entry in [1], in experiment [2], in experiment [5] and in experiment [7] was “inactive” in each case. Also, in [4], the result was inactive. Besides, the Potency in experiment [8] is 3.1 µM (active); in experiment [9], 11.9 µM (active); in [6], 21.3 µM (active). Further, the activity change, positive = activation in experiment [10] (setting [11]) was -47.1% [at 42.5 µM] (inactive).
Regarding `C[C@]12CC[C@@H]3c4ccc(O)cc4CC[C@H]3[C@@H]1CC[C@@H]2OC(=O)CCC1CCCC1`, the Potency entry in experiment [1], in experiment [2] and in experiment [7] was “inactive” in each case. Also, the outcome in experiment [4] was inactive. Moreover, the Potency in experiment [8] is 56.6 µM (active); in [9], 54.5 µM (active); in [5] it was 49 µM (active) and inactive; in experiment [6], 43.6 µM (active). The values for the activity change, positive = activation in experiment [10] (at 42.5 µM (top of the series)) and in experiment [10] (at 92.4 µM (top of the series)) were -30% (inactive) and -67.7% (inactive), respectively.
Regarding `O=C1NC(=O)c2cc([N+](=O)[O-])ccc21`, the Potency entry in [1], in [2], in experiment [3], in experiment [5], in experiment [6] and in experiment [7] was “inactive” each time. Moreover, the call in [4] was inactive.
For `CCOc1ccc(Cc2nccc3cc(OCC)c(OCC)cc23)cc1OCC`, the Potency result in experiment [1], in experiment [2], in experiment [3] and in [7] was “inactive” each time. The call in experiment [4] was inactive. Further, the figures for the Potency in [5] and in experiment [6] were 12 µM (active) and 6.01 µM (active), respectively.
In the case of `NCCNCCO`, the Potency entry in experiment [1], in [2], in experiment [3], in experiment [9], in experiment [5] and in [6] was “inactive” throughout. Also, the Potency result in experiment [7] is “inactive”. In experiment [4], the call was inactive. Moreover, the activity change, positive = activation in experiment [10] (setting [11]) was 0.838% (inactive).
`CC1=Nc2ccc3ccccc3c2C1(C)C`: the Potency result in [1], in experiment [2], in experiment [3], in experiment [5], in experiment [6] and in experiment [7] was “inactive” each time. In addition, the result in experiment [4] was inactive. In addition, the activity change, positive = activation in experiment [10] (setting [11]) is -35.4% (inactive).
Turning to `C[C@H]1C[C@H](O)c2ccsc2S1(=O)=O`, the Potency result in [1], in [2], in experiment [3], in [5], in experiment [6] and in experiment [7] was “inactive” in each case. Besides, the outcome in experiment [4] was inactive. Moreover, the activity change, positive = activation in experiment [10] (setting [11]) is 5.62% [at 42.5 µM] (inactive).
Take `CCCCCCCCC(CCCCCC)C(=O)O` (stereo not given): the Potency result in experiment [1], in experiment [3], in experiment [5], in [6] and in experiment [7] was “inactive” each time. In experiment [2], the Potency is 43.6 µM (active). For the same molecule, the activity change, positive = activation in [10] (setting [11]) was -27.5% (inactive).
Consider `CCC(C)COC(=O)CC(C)C` (stereo not given), for which the Potency result in experiment [1], in [3], in experiment [8], in experiment [5], in experiment [6] and in experiment [7] was “inactive” in each case. Further, the Potency in experiment [2] was 19.5 µM (active).
Turning to `CCCC(=O)C(=O)O`, the Potency entry in experiment [1], in experiment [2], in experiment [3], in experiment [8], in [5] and in experiment [6] was “inactive” in each case. For the same molecule, the Potency result in experiment [7] was “inactive”. In addition, in [4], the result was inactive.
On to `CCn1cc(C(=O)O)c(=O)c2cc(F)c(N3CCNCC3)cc21`, for which the Potency result in [1], in experiment [2], in experiment [3], in experiment [5], in [6] and in [7] was “inactive” throughout.
Take `OC(CCN1CCCC1)(c1ccccc1)C1CCCCC1` (stereo not given): the Potency result in [1], in experiment [2], in [3], in [5], in [6] and in [7] was “inactive” throughout.
Take `CC1(C)O[C@@H]2C[C@H]3[C@@H]4C[C@H](F)C5=CC(=O)C=C[C@]5(C)[C@H]4[C@@H](O)C[C@]3(C)[C@]2(C(=O)CO)O1`: the Potency entry in experiment [1], in [2], in experiment [3], in experiment [5], in experiment [6] and in experiment [7] was “inactive” throughout. Also, the molecule was classed as inactive in experiment [4].
As to `CC(C)C(O)(c1ccc(OC(F)(F)F)cc1)c1cncnc1` (stereo not given), the Potency in experiment [1] is 48.4 µM (active). In addition, the Potency result in [2], in [3], in experiment [8], in experiment [5] and in experiment [7] was “inactive” throughout. In addition, the result in experiment [4] was inactive.
Turning to `Cc1ccc(Cl)c(Nc2ccccc2C(=O)O)c1Cl`, the Potency entry in experiment [1], in experiment [2], in [3], in experiment [8], in [5] and in experiment [6] was “inactive” in each case. Also, in experiment [7], the Potency entry is “inactive”.
As for `Nc1ncnc2c1ncn2[C@H]1CC[C@@H](CO)O1`, the Potency entry in [1], in [2], in [3], in experiment [5], in [6] and in [7] was “inactive” in each case. In [4], the molecule was classed as inactive.
Regarding `O=C(O)CCc1nc(-c2ccccc2)c(-c2ccccc2)o1`, the Potency entry in [1], in experiment [2], in experiment [3], in experiment [8], in experiment [5] and in experiment [6] was “inactive” each time. In addition, the Potency entry in experiment [7] was “inactive”. Also, the activity change, positive = activation in experiment [10] (setting [11]) is -3.38% [at 42.5 µM] (inactive).
`CCOC(=O)OC(C)OC(=O)[C@@H]1N2C(=O)[C@@H](NC(=O)[C@H](N)c3ccccc3)[C@H]2SC1(C)C` (stereo not given in full): the Potency entry in [1], in [2], in [3], in [5], in experiment [6] and in experiment [7] was “inactive” throughout.
Take `CO[C@]1(NC(=O)CSC(F)F)C(=O)N2C(C(=O)O)=C(CSc3nnnn3CCO)CO[C@H]21`: the Potency entry in experiment [1], in [2], in experiment [3], in [5], in [6] and in [7] was “inactive” throughout. The call in experiment [4] was inactive.
As for `Cc1cc(C)c(N)cc1C`, the Potency entry in experiment [1], in experiment [2], in experiment [3], in [8], in experiment [5] and in [6] was “inactive” each time. The Potency result in [7] was “inactive”. The result in experiment [4] was inactive.
For `C=CCc1ccccc1OCC(O)CNC(C)C` (stereo not given), the Potency result in [1], in [2], in experiment [3], in experiment [8], in experiment [5] and in experiment [6] was “inactive” each time. In addition, the Potency entry in experiment [7] was “inactive”.
With `CC(=O)OCC[N+](C)(C)C`, the Potency entry in experiment [1], in experiment [2], in [3], in experiment [8], in [5] and in [6] was “inactive” each time. The Potency entry in experiment [7] is “inactive”.

The record behind these values is PubChem BioAssay (Tox21).
